In PubChem BioAssay:

Tests used:
[1] = tested on: Human papillomavirus type 1a protein E7 (residues 44-93); assay: HPV1a E7 fragment binders on microarrays, primary screen, biochemical, small-molecule microarray, residues 44-93, 635 nm fluorescence (AID 1108); settings: small-molecule microarray binding, fluorescence 635 nm; higher = more signal;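 further: E7 fragment applied at 1 µg/mL in TBST for 1 h at 4 C; score combines spot fluorescence with its signal to noise ratio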
[2] = modulators of HCV replicon luciferase signal, primary screen, HCV replication inhibitor project, Huh7 cells, luciferase reporter (AID 1109); settings: 48 h, higher = more signal;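 further: huh7 hepatoma cells harbouring a luciferase neomycin HCV replicon reporter; luciferase luminescence as measure of HCV replicon replication; test concentration not given here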
[3] = target: Left-right determination factor 2 (Homo sapiens) (UniProt O00292); assay: LEFTY2 binders on small-molecule microarrays, primary screen, biochemical, small-molecule microarray, 635 nm fluorescence scan (AID 1110); settings: LEFTY2 binding, higher = more signal
Left-right determination factor 2 (Homo sapiens), sequence (O00292 whole entry, looked up): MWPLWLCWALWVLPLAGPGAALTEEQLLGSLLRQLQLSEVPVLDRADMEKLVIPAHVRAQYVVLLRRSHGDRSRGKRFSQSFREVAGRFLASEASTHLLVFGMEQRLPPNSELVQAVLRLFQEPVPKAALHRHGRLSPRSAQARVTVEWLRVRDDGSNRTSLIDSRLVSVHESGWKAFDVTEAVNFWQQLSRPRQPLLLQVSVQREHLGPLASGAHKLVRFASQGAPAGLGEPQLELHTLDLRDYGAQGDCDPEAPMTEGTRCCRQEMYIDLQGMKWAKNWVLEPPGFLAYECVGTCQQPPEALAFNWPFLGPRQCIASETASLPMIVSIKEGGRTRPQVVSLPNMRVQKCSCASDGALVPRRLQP

[4] = target: Calmodulin-1 (Homo sapiens) (UniProt P0DP23); assay: CALM1 binders on microarrays, EGTA buffer, profiling panel, biochemical, small-molecule microarray, Cy5-labelled CALM1 (AID 1111); settings: Cy5-CALM1 binding fluorescence, higher = more signal;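 further: labelled calmodulin applied in Tris saline Tween buffer holding calcium plus EGTA and DTT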
[5] = target: Calmodulin-1 (Homo sapiens) (UniProt P0DP23); assay: calcium-bound CALM1 binders on microarrays, profiling panel, artefact control for SMM control-protein annotation, biochemical, small-molecule microarray, Cy5-labelled CALM1, plus calcium (AID 1112); settings: Cy5-CALM1 binding fluorescence, higher = more signal;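 further: score merges spot fluorescence with signal to noise from triplicate slides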
[6] = small-molecule microarray binders of probe aWnt5a, primary screen, biochemical, biotinylated probe, 635/667 nm fluorescence (AID 1113); settings: higher = more signal;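 further: score merges 667 nm fluorescence intensity with signal-to-noise per printed feature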
[7] = small-molecule microarray binders of probe aShh, primary screen, biochemical, biotinylated probe, 635/667 nm fluorescence (AID 1114); settings: higher = more signal;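 further: probe is biotin-labelled aShh protein from a stem cell growth factor screen; measures binding of labelled protein to compounds printed on the slide; score merges feature fluorescence at 667 nm with signal-to-noise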
[8] = small-molecule microarray binders of probe aNog, primary screen, biochemical, biotinylated probe, 635/667 nm fluorescence (AID 1115); settings: higher = more signal;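 further: probe is biotinylated aNog protein used at 0.15 µg/mL for 1 h at 4 C; z-score combines 667 nm fluorescence of each spot with its signal to noise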
[9] = target: Torsin-1A-interacting protein 1 (Homo sapiens) (UniProt Q5JTV8); assay: LAP1 binders from COS7 cell lysate, primary screen, small-molecule microarray, 635/667 nm fluorescence (AID 1116); settings: COS7-hLAP1 lysate binding, 635 nm fluorescence, higher = more signal
Torsin-1A-interacting protein 1 (Homo sapiens), sequence (Q5JTV8 whole entry, looked up): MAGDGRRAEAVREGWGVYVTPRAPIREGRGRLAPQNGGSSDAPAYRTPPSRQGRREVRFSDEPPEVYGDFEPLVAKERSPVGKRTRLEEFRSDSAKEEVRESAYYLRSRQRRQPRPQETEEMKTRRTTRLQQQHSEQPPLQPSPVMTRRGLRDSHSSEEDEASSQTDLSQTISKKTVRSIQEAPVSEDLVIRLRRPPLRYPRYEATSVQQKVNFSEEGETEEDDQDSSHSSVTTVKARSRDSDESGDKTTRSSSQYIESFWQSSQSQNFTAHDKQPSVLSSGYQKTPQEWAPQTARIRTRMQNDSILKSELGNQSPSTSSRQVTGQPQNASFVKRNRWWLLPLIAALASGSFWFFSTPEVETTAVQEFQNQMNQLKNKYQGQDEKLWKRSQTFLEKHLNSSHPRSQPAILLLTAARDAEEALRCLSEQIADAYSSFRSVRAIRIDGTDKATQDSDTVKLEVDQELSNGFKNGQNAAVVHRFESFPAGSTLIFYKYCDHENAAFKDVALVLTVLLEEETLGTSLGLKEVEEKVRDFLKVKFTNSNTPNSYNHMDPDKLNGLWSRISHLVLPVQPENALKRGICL

[10] = target: Alpha-bungarotoxin (Bungarus multicinctus) (UniProt P60615); assay: alpha-bungarotoxin binders on microarray, profiling panel, artefact control for SMM control protein annotation, biochemical, small-molecule microarray, Alexa647 label, 635/667 nm fluorescence (AID 1117); settings: alpha-BTX-A647 binding fluorescence, higher = more signal
Alpha-bungarotoxin (Bungarus multicinctus), sequence (P60615 whole entry, looked up): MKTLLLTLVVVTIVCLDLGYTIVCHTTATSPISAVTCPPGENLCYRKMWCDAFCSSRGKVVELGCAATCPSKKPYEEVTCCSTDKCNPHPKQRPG

SMILES	composite z-score [1]	z-score [2]	composite z-score [3]	composite z-score [4]	composite z-score [5]	composite z-score [6]	composite z-score [7]	composite z-score [8]	composite z-score [9]	composite z-score [10]
CCOC(=O)C[C@H]1[C@H](OC(=O)c2cc3ccccc3oc2=O)[C@@H](NC(=O)Cc2ccc(OC)cc2)c2cc(OCCCO)ccc2N1C(=O)Cc1ccc(OC)cc1	0.351	-1.73	0.594	-0.326	-0.54	-0.096	-0.145	-0.0428	0.0475	0.329
CC(C)C[C@@H]1NC(=O)[C@@H]2C[C@H](C(=O)NCCCCCCNC(=O)CS)[C@H](c3ccc(O)cc3)N2C1=O	1.48	0.388	0.734	1.06	0.152	-0.0495	-0.0211	0.693	0.469	1.76
CCCCCN1CC=CC23O[C@@H]4/C=C\CCCOC(=O)C4[C@H]2C(=O)N(CCCCCO)[C@@H]3C1=O (stereo not given in full)	-0.735	-0.831	-1.08	-0.517	-0.97	-0.224	0.0121	-0.121	-1.28	-0.543
CC(=O)NCCCC[C@@H]1NC(=O)[C@H]2C[C@@H](C(=O)O)[C@@H](c3cccc(OCCO)c3)N2C1=O	1.11	-1.14	0.978	0.0626	-0.767	0.27	0.588	1.51	1.53	1.49
COC(=O)[C@@]1(Cc2ccccc2)[C@H]2c3cc(C(=O)N(C)C)n(CCF)c3C[C@H]2CN1C(=O)c1ccccc1	0.233	-1.66	-0.555	2.8	1.31	-0.0118	-0.305	-0.52	3.08	1.43
C=C(CC1([C@@H](NP(=O)(c2ccccc2)c2ccccc2)[C@H]2C[C@@H]2CCCC)CC1)c1cccc(OC)c1	0.812	-1.79	-0.872	1.48	0.691	0.103	0.313	1.46	0.182	-0.306
CCCCC(=C=CC[C@@H](O)c1ccc(OCCO)cc1)CCO	-0.919	-0.96	-0.488	-0.45	0.0486	-0.101	-0.154	-0.314	0.764	0.657
O=C1C2C=CC(C(O)C3CCCCC3)N(Nc3ccccc3F)C2C(=O)N1c1ccccc1 (stereo not given)	1.45	-1.49	0.135	2.06	1	0.0993	-0.0054	-0.0116	1.27	2.4
COc1ccc([Si](C)(C)[C@H]2[C@H](CC(=O)N3CCC[C@H]3CO)O[C@@]3(C(=O)N(Cc4cccc(N5CCCCC5=O)c4)c4ccccc43)[C@@H]2C)cc1	1.3	-2.54	0.854	0.733	0.222	-0.101	0.396	0.381	1.06	1.22
CC(C)(C)OC(=O)CC[C@@]1(C(N)=O)N=C(c2ccc(OCCCO)cc2)O[C@@H]1c1ccccc1CN=[N+]=[N-]	1.35	0.0506	-0.0243	2.47	1.9	0.188	0.553	1.52	1.48	2.58
COc1ccc([Si](C)(C)[C@@H]2[C@@H](CC(=O)N3CCC[C@H]3CO)O[C@]3(C(=O)N(Cc4cccc(N5C(=O)c6cccc7cccc5c67)c4)c4ccccc43)[C@H]2C)cc1	1.29	-2.11	0.456	1.15	-0.226	-0.108	-0.0793	-0.458	2.23	0.669
COC(=O)[C@@]1(Cc2ccc(F)cc2)[C@H]2c3cc(C(=O)N4CCCC4)n(CCc4c[nH]c5cc(F)ccc45)c3C[C@H]2CN1C(=O)c1ccccc1	1.41	-1.62	0.119	1.91	1.2	0.562	0.472	-0.615	-0.291	0.841
CN(C)C(=O)[C@]1(CCS(=O)(=O)c2ccccc2)N=C(c2ccc(OCCCO)cc2)O[C@@H]1c1ccccc1CN=[N+]=[N-]	0.924	-2.39	-0.0755	1.98	0.68	0.0215	-0.0891	0.463	1.48	1.71
O=C(c1ccccc1)N1Cc2ccccc2C[C@@]2(N=C(c3ccc(OCCCO)cc3)O[C@H]2c2ccccc2)C1=O	1.38	-2.91	0.821	2.64	-0.249	-0.0515	0.0483	-0.432	2.39	1.01
O=C1O[C@H](c2ccccc2)[C@H](c2ccccc2)N2[C@H]1[C@@H](C(=O)Nc1nc3ccccc3s1)[C@]1(C(=O)Nc3ccccc31)[C@H]2c1ccccc1OCCO	1.39	-2.72	0.364	2.01	0.736	-0.0405	-0.0289	-0.501	2.27	1.69
CC(C)[Si](C#Cc1ccccc1)(O[C@H](c1ccccc1)c1cn(Cc2ccccc2)nn1)C(C)C	0.657	0.167	0.0441	-0.49	-1.67	-0.169	-0.138	-0.138	0.567	0.579
C[C@]12C(=O)N(CCO)[C@@H]3C(=O)N(c4ccc(Cl)cc4)CC=CC31O[C@@H]1/C=C\CCCOC(=O)C12 (stereo not given in full)	-0.576	-0.445	-1.59	0.409	0.186	-0.18	-0.154	-0.153	-0.759	-0.181
